D1 antagonist: human D1 dopamine receptor antagonism; P21728; actives 3.2% (n = 360,000); activity change, negative = inhibition, % at 10 µM; HEK293 TREx D1 cells, calcium flux, dopamine EC80; hits give low values; in the data active means activity change below about -30%; further: on the % scale 0 is the no-effect control and ±100 the full control effect
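Tetracycline-induced HEK293 T-REx cells with force-coupled D1 receptor were loaded with a no-wash calcium dye. Compound was added after a 10 s baseline and read kinetically for 180 s; EC80 dopamine was then added and calcium flux followed another 180 s.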
D3 ag: D3 dopamine receptor (human) agonism | P35462 | D3R DiscoveRx beta-arrestin cells, luminescence, 90 min | max activation, % | actives 0.58% (n = 410,000) | AID 652048; in the data active means max activation above about 30%; further: 0% is about no effect
Target sequence (P35462 whole entry, looked up): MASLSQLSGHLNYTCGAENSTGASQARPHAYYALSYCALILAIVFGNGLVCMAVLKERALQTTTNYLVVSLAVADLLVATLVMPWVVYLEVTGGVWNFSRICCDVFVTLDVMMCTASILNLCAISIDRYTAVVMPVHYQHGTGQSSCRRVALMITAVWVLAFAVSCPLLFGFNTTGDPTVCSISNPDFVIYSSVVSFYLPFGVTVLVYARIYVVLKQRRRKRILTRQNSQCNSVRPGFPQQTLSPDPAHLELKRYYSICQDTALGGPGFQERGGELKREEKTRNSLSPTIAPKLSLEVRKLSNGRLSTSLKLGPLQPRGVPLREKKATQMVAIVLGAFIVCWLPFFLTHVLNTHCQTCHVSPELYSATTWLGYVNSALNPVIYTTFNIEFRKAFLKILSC
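Agonist mode: compounds and dopamine controls were applied to plated cells for 90 min at 37 degrees C after an overnight attachment at 1500 cells/well. Luminescent read-out followed 30 - 60 minutes at room temperature with DiscoveRx detection reagent.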
DRD3 antagonist: D3 dopamine receptor (human) antagonism | D3R cells, DiscoveRx beta-arrestin luminescence, antagonist mode; hits give low values | max response, negative = inhibition, % | actives 2.5% (n = 360,000) | AID 652054 | P35462; in the data active means max response below about -50%; inconclusive means no clear call, values can overlap the other calls; further: on the % scale 0 is the no-effect control and ±100 the full control effect
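Cells plated overnight at 1500 cells/well, then exposed to library compounds with dopamine controls for 90 minutes at 37 degrees C. DiscoveRx reagent added for 30–60 minutes at room temperature; luminescence read, quantitative HTS format.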
D1 PAM: enhances dopamine response at the human D1 receptor | AID 504651 | potentiation, % at 10 µM | HEK293 TREx D1 cells, calcium flux, dopamine EC20 potentiation | actives 0.036% (n = 360,000); in the data active means potentiation above about 30%; further: 0% is about no effect
D1 ag: agonists of human D1 dopamine receptor; P21728; HEK293 T-REx D1 cells, calcium flux, agonist mode; activation, % at 2 µM; actives 1% (n = 360,000); in the data active means activation above about 30%; further: 0% is about no effect
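Tetracycline-induced HEK293 TREx D1 cells, force-coupled to calcium signalling, were dye-loaded with a no-wash calcium kit. Compound was pin-added after a 10 s baseline. Fluorescence was read kinetically at 1 cycle/s for 180 s, with calcium rises flagged as agonism.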
Starred values were filed as active, the others as inactive; ? = inconclusive; . = no result shown; ! = a repeat was not active. An excerpt weighted towards active compounds, which were near 6% of everything screened.

SMILES	D1 antagonist	D3 ag	DRD3 antagonist	D1 PAM	D1 ag
O=C1c2ccccc2C(=O)N1CCC#Cc1ccc2cc(CCCO)oc(=O)c2c1	.	33.1*	82.9	.	.
CCOC(=O)N1CCC(NC(=O)c2cnn(-c3ccc(C)cc3)c2-n2cccc2)CC1	6.4	-10.2	.	-0.1	-1.3
Cc1ccc(C)c(S(=O)(=O)Nc2ccc(C(=O)N3CCOCC3)cc2)c1	.	-1.6	-51.3*	.	.
O=[N+]([O-])c1cccc(Cl)c1NCCNS(=O)(=O)c1ccccc1	12.2	3.1	-55.7*	-1.6	4.7
O=C(CCN1CCN(c2ccccc2F)CC1)c1ccc(Br)cc1	-13.3	-15.6	?	-17.0	1.6
CCOC(=O)c1cn[nH]c1NC(=S)Nc1ccc(OC)cc1	-39.4*	1.4	-5.6	1.1	9.8
CCCCN(C)CCCNC(=O)c1cn(CC)c2ccc(S(=O)(=O)N3CCOCC3)cc2c1=O	-32.3*	-2.3	-12.9	2.9	4.3
O=C(O)CCc1ccc(-c2cccs2)n1CC(=O)Nc1ccccc1C(F)(F)F	-38.8*!	-1.5	-8.7	-2.8	2.4
Nc1[nH]n2c(=O)c3c(nc2c1N=Nc1ccccc1)CCCC3	-13.5	-21.8	77.4	4.4	0.8
O=C(COC(=O)c1ccc(CO)cc1)c1ccc(S(=O)(=O)N2CCCCC2)cc1	-31.6*	1.8	-4.6	-6.2	10.6
COc1ccc(C2CCCN2C(=S)Nc2ccc(C)cc2C)cc1OC (configuration not stated)	-37.6*	-1.2	-3.7	-3.1	1.9
CC(C)CN(CC(C)C)S(=O)(=O)N1CCC(C(=O)NC2CCCCCCC2)CC1	-35.6*	1.1	5.2	-0.5	4.5
O=C(CNCc1ccc(Cl)cc1)Nc1ccc(C(=O)N2CCCCCC2)cc1	-4.4	-20.6	-64.6*	-2.5	8.3
O=C1C(Cl)=C(NCCCO)C(=O)c2ccccc21	-0.1	-2.2	-25.1	-4.8	2.3
CCN1CCOC(=O)C1CC(=O)Nc1ccc(C)c(Cl)c1 (configuration not stated)	0.4	-0.1	.	-3.9	-1.2
CC(C)CCC(CCNCc1ccccn1)c1ccc2c(c1)OCO2 (configuration not stated)	-14.6	-21.0	-23.1	5.5	30.3*
CCCCCOC(=O)Cn1c(=O)oc2ccccc21	-16.8	2.9	-14.2	1.9	0.0
CCc1ccc(N2C(=O)CSC23C(=O)N(Cc2cccc(OC)c2)c2ccccc23)cc1 (configuration not stated)	13.3	-3.0	.	-0.4	12.4
CCCCn1cc(C(=O)c2cc(Br)ccc2O)cc(C#N)c1=O	-21.0	4.0	25.5	-9.4	31.3*
COc1ccc(/C=N\NC(=O)CC(=O)Nc2cccc(Cl)c2)cc1OC	-51.3*	-1.0	9.7	-0.2	-1.0
CCc1ccc(-c2nc(CN3CCC(C(=O)NCc4ccc(F)cc4)CC3)c(C)o2)cc1	-9.8	1.3	-15.9	1.7	33.3*
COc1ccc(N2CCN(C(CNC(=O)CC(C)C)c3ccc4c(c3)OCO4)CC2)cc1 (configuration not stated)	7.4	-20.0	.	0.8	0.0
CCOC(=O)C1(C)CCCCCN1C(=O)c1csnn1 (configuration not stated)	.	-4.5	-18.9	.	.
C/C(=N\NC(=O)c1nnn(-c2nonc2N)c1-c1cccs1)c1ccc(O)cc1	1.9	5.0	-0.6	3.1	5.8
Cc1cc([N+](=O)[O-])nn1CC(=O)NNC(=S)Nc1ccc(F)cc1	.	-2.3	-24.7	.	.
SMILES	D1 antagonist	D3 ag	DRD3 antagonist	D1 PAM	D1 ag
COc1ccc2nc3oc(C(=O)N4CCN(c5cc(C)ccc5C)CC4)cc3cc2c1	4.4	-1.6	.	2.9	-0.6
O=S(=O)(CCN1CCN(c2ccccn2)CC1)c1ccc(F)cc1	2.9	12.0	-1.0	-1.1	2.1
CS(=O)(=O)c1ccc(C(=O)NCC2(N3CCOCC3)CCCCC2)cc1	.	-9.9	3.6	.	.
S=c1[nH]nc(Cc2sc(-c3ccccc3)nc2-c2ccccc2)o1	-9.1	4.0	-67.0*	-2.9	0.7
Cc1ccc2nc(SCc3nnc(-c4cccs4)o3)[nH]c2c1	-37.1*	0.3	7.1	-1.1	0.8
COC(=O)c1ccc(-n2c(C)cc(C(=O)CSc3cccc[n+]3[O-])c2C)cc1	8.7	15.7	11.7	-9.1	3.1
Cc1cc(C)c(NC(=O)Cn2c(=O)n(-c3ccc(F)cc3)c(=O)c3c(C)c(C(=O)N(C)C)sc32)c(C)c1	-8.4	3.0	.	-0.9	2.8
COc1ccc(-c2noc(CCCCC(=O)N3CCN(c4cc(C)ccc4C)CC3)n2)cc1	.	52.9*	100.5	.	.
CCCCCCCCCCOC(=O)Cn1c(COc2cccc(C)c2)[n+](C)c2ccccc21	-18.9	-7.2	-9.4	7.5	116.0*
Cc1ccc(CNC(=O)C(=O)Nc2c3c(nn2-c2ccc(F)cc2)CSC3)cc1	.	-0.1	.	-2.5	2.5
Cc1ccc(C)c(NC(=O)CCN2CCN(C)CC2)c1	-8.9	0.1	-1.3	7.6	10.9
CC1(C)CC(C(CCN(Cc2ccccc2)C(=O)c2ccco2)c2ccc(F)cc2)CCO1 (configuration not stated)	-17.1	47.8*	34.6	-12.3	3.4
Cc1ccc(C(=O)NC(=S)NNC(=O)c2ccccc2O)cc1	-16.4	10.8	70.6	-0.8	55.2*
CCC(Nc1ccc(-c2nc(-c3cccnc3)no2)cc1[N+](=O)[O-])c1ccccc1 (configuration not stated)	-3.8	11.7	.	2.6	0.4
CCC1CCCCN1S(=O)(=O)c1ccc(NC(=O)c2cc(=O)c3c(C)cc(C)cc3o2)cc1 (configuration not stated)	6.1	3.0	.	-0.4	0.2
CC(=O)N1CCOc2cc(S(=O)(=O)N(C)Cc3ccccc3)c(Cl)cc21	-11.6	-10.7	.	2.1	2.4
Cc1cc(=O)c2c(O)c3c(O)cc(=O)c4c3c3c(cc(O)c1c23)C(C)(C)C=4O	.	4.9	.	.	.
O=C1C2=C(C(=O)c3ccccc31)C1O[C@](CCCCN3C(=O)c4ccccc4C3=O)(Cc3ccccc31)O2	-15.2	.	.	-2.8	1.4
COc1cc(NS(C)(=O)=O)ccc1Nc1c2ccccc2nc2ccccc12	-48.8*	2.6	3.7	-6.0	-1.8
Cc1c(CCC(=O)N2CCC(C(=O)O)CC2)c(=O)oc2cc3oc4c(c3cc12)CCCC4	-9.0	41.9*	95.6	2.0	0.7
CCOc1ccc(CCNC(=O)CSc2nnnn2-c2ccccc2)cc1OCC	5.6	-9.0	.	-2.3	-0.6
Cc1cc(OC(=O)c2cc(-c3ccc4c(c3)OCCO4)on2)ccc1Cl	-35.7*	-9.8	.	-2.1	10.8

Screens (PubChem BioAssay)
